Compound activity as filed in PubChem.
The list is not random: actives were taken first. Their share in the collection is about 1.2%.
RGS8-Gao reg: modulates binding of RGS8 to human Galphao; response (percent of control binding), % at 10 µM; multiplexed bead flow cytometry; actives lie on both sides; actives 0.34% (n = 220,000); P09471; in the data active = response below about 60% or above about 140%; inactive = in between;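 note: Galphao activated as the GDP aluminium fluoride complex binding bead-coupled RGS8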
Target sequence (P09471 whole entry, looked up): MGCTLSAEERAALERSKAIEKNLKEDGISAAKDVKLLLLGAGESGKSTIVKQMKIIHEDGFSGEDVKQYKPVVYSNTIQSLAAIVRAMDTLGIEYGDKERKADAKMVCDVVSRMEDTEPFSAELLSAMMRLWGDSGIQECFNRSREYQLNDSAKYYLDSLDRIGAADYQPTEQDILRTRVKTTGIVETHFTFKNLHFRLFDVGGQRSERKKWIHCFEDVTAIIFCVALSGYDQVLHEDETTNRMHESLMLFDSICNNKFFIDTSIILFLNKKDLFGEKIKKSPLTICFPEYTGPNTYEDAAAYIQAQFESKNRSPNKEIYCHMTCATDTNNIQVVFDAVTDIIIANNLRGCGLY
GSH fluor: compound fluoresces at 488/530 nm on GSH beads | actives 0.25% (n = 190,000) | fluorescence (KMESF) at 10 µM | GSH beads flow cytometry, compound fluorescence 488/530 nm; hits give high values | AID 1776; in the data active = fluorescence above about 89;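 note: glutathione beads carrying GST-tagged Bcl family fusion proteins plus one bare bead set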
RGS16-Gao HTS: regulators of human RGS16-Galphao interaction; O15492+P09471; bead-based flow cytometry RGS16-Galphao binding, fluorescence; actives lie on both sides; binding response (% of control), % at 10 µM; actives 0.38% (n = 220,000); AID 1441;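 note: Galphao activated by GDP with aluminum fluoride before binding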
Target sequence (O15492 whole entry, looked up): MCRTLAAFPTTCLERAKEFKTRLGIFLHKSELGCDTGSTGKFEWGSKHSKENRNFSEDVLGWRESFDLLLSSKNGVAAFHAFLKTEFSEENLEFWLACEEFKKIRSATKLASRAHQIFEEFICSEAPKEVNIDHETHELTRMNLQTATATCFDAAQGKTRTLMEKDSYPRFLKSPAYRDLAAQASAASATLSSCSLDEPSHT
Target sequence (P09471 whole entry, looked up): as the sequence (P09471 whole entry, looked up) above
RGS7-Gao reg: regulators of human RGS7-Galphao interaction. Multiplexed bead flow cytometry, RGS7-Galphao binding; actives lie on both sides. binding response (% of control), % at 10 µM. actives 0.35% (n = 220,000). AID 1439; in the data active = binding response below about 49% or above about 150%; inconclusive = no clear call, values can overlap the other calls; inactive = in between;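 note: fluorescent Galphao held in activated GDP-AlF4 state binding bead-coupled RGS7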
RGS4-Gao reg: modulates binding of RGS4 to human Galphao | Multiplexed bead flow cytometry; actives lie on both sides | binding response (% of control), % at 10 µM | actives 0.33% (n = 220,000) | AID 1415; in the data active = binding response below about 49% or above about 150%; inactive = in between;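 note: fluorescent Galphao activated with aluminum fluoride binding bead-coupled RGS4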
Avidin bead fluor: compound fluoresces at 488/530 nm on avidin beads; actives 0.38% (n = 220,000); fluorescence (KMESF) at 10 µM; compound fluorescence 488/530 nm, flow cytometry; hits give high values; AID 1775; in the data active = fluorescence above about 47
RGS4-Gao HTS: regulators of human RGS4-Galphao interaction. shares compounds with RGS16-Gao HTS. multiplexed bead flow cytometry, RGS–Galpha-o binding. RGS4–Galpha-o binding response, % at 10 µM. actives 99% (n = 1,600). AID 1504;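 note: fluorescently labeled Galpha-o bound to GDP with aluminium fluoride binding biotinylated RGS beads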
Avidin counter: interferes with biotinylated probe binding to avidin beads. streptavidin beads, fluorescein-biotin binding, flow cytometry. AID 1783. 1,700 tested, under 10 active. shares compounds with RGS16-Gao HTS. inhibition, % at 10 µM;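 active = inhibition above 50%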;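 note: median green fluorescence of gated singlet beads compared with DMSO control wells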
RGS8-Gao single: RGS8-Galphao interaction regulation, single point confirmation; binding response (% of control), % at 10 µM; actives 3% (n = 1,700); bead-based flow cytometry RGS8-Galphao binding, fluorescence; actives lie on both sides; shares compounds with RGS16-Gao HTS; in the data active = binding response below about 72% or above about 130%; inactive = in between;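 note: Galphao activated as GDP AlF4 complex before binding bead RGS8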
RGS7-Gao confirm: confirmation of regulators of human RGS7-Galphao interaction. shares compounds with RGS16-Gao HTS. bead-based flow cytometry RGS7-Galphao binding; actives lie on both sides. response (percent of control binding), % at 10 µM. actives 7.8% (n = 1,700). AID 1837; in the data active = response below about 75% or above about 130%; inactive = in between;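 note: fluorescent Galphao activated with GDP and aluminum fluoride binding bead-coupled RGS7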
RGS16-Gao single: RGS16-Galphao interaction regulation, single point confirmation; shares compounds with RGS16-Gao HTS; bead-based flow cytometry, RGS16-Galphao binding; actives lie on both sides; AID 1838; actives 4% (n = 1,700); response (% of control binding), % at 10 µM; in the data active = response below about 74% or above about 130%; inactive = in between;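 note: Galphao activated as the GDP aluminium fluoride complex binding bead-coupled RGS16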
RGS4-Gao confirm: confirmation of regulators of human RGS4-Galphao interaction; binding response (% of control), % at 10 µM; shares compounds with RGS16-Gao HTS; RGS4-Galphao binding, multiplexed bead flow cytometry; actives lie on both sides; actives 4% (n = 1,700); in the data active = binding response below about 74% or above about 130%; inactive = in between
RGS19-Gao single: confirmation of regulators of human RGS19-Galphao interaction | response (percent of control binding), % at 10 µM | shares compounds with RGS16-Gao HTS | actives 5% (n = 1,700) | bead-based flow cytometry RGS19-Galphao binding; actives lie on both sides; in the data active = response below about 50% or above about 160%; inactive = in between
Hits are given with their value; - = inactive; ? = inconclusive; . = not tested or not shown; [ ] = another dose, or the depositor's remark. Unless noted, the rule behind the calls is not given here.

SMILES	RGS8-Gao reg	GSH fluor	RGS16-Gao HTS	RGS7-Gao reg	RGS4-Gao reg	Avidin bead fluor	RGS4-Gao HTS	Avidin counter	RGS8-Gao single	RGS7-Gao confirm	RGS16-Gao single	RGS4-Gao confirm	RGS19-Gao single
C=CCc1ccc(OCCN2CCc3ccccc3C2)c(OC)c1	-	-	-	?	-	-	.	.	.	.	.	.	.
Nc1ccc(-c2nc3c(Cl)cc(N)cc3[nH]2)cc1	-	-	-	26	-	-	78	-	-	-	-	-	-
CCn1c2ccccc2c2cc(NC(=O)CSc3nnnn3-c3ccccc3)ccc21	.	-	.	.	.	.	.	-	-	-	-	-	-
FC(F)(F)c1nnc2ccc(N3CCCCCC3)nn12	173.1[activator]	-	.	-	-	-	148.9	-	-	-	-	-	-
CC(=O)NC(C)c1ccc(Cl)c(Cl)c1 (stereo not drawn)	156.0[activator]	-	-	-	-	-	138.9	.	.	.	.	.	.
O=C(O)c1cc(S(=O)(=O)N2CCOCC2)ccc1N1CCOCC1	-	-	-	-	-	-	.	.	.	.	.	.	.
COc1ccc(/C=C2\SC(=NCc3ccccc3)N(Cc3ccccc3)C2=O)cc1OC	-	-	-	-	-	-	.	.	.	.	.	.	.
CC(CCc1ccccc1)NC(=O)c1ccco1 (stereo not drawn)	-	-	-	-	-	-	.	.	.	.	.	.	.
CC(CCC(=O)O)C1CC[C@@]2(C)C3C(=O)CC4C(C)(C)C(O)CC[C@]4(C)C3C(=O)C[C@]12C (stereo partly drawn)	57	.	-	?	-	-	89	-	-	-	-	-	-
Cc1ccc(NCN2C(=O)C(=O)c3ccccc32)nc1	-	-	-	-	-	-	.	.	.	.	.	.	.
Nc1cccc(S(=O)(=O)NC2=NCCC2)c1	149[activator]	-	-	-	-	-	119	.	.	.	.	.	.
O=C(COc1ccc2c(c1)OCO2)NC12CC3CC(CC(C3)C1)C2	-	-	-	-	-	-	.	.	.	.	.	.	.
COc1ccc(NS(=O)(=O)c2ccc(Oc3ncccn3)cc2)cc1	-	-	-	-	-	-	.	.	.	.	.	.	.
Cc1onc(-c2ccccc2Cl)c1C(=O)Nc1ccc(Cl)cn1	-	.	-	?	-	-	.	.	.	.	.	.	.
CC1CCN(c2ccccc2N)CC1	-	-	-	153[activator]	163[activator]	-	.	-	-	-	-	-	48
CCN(CC)C(=O)[C@]1(c2ccccc2)C[C@@H]1CN	-	-	-	-	-	-	.	.	.	.	.	.	.
CCC(C)NC(=O)C1CCN(S(=O)(=O)N2CCC3(CC2)OCCO3)CC1 (stereo not drawn)	-	-	-	?	-	-	.	.	.	.	.	.	.
COc1ccc(CCNC(=O)c2cnn(-c3ccc(C)c(C)c3)c2NC(=O)c2ccco2)cc1OC	.	-	.	.	.	.	.	-	-	-	-	-	-
CC1(C)CC(=O)C(C(=S)Nc2ccccc2)=C(NC2CC(C)(C)NC(C)(C)C2)C1	-	-	-	-	-	-	.	.	.	.	.	.	.
O=C(C1CCC(C(=O)N2CCCCC2)CC1)N1CCCCC1 (stereo not drawn)	-	-	-	-	-	-	.	.	.	.	.	.	.
CC1=NCCN1CCNC(=O)Nc1cc(C)cc(C)c1	-	.	-	?	47	-	.	-	-	-	-	-	-
CCOC(=O)c1cc(-c2ccc(C)c([N+](=O)[O-])c2)nc2c1c(=O)n(C)c(=O)n2C	-	-	-	?	-	-	.	.	.	.	.	.	.
COCCNC(=S)NC(=O)CC12CC3CC(CC(C3)C1)C2	-	-	-	-	-	-	.	.	.	.	.	.	.
COc1ccc2c(CC(=O)OCC(=O)c3ccc(F)cc3)coc2c1	-	-	-	181[activator]	-	102	113	-	-	-	-	-	-
Cc1onc(-c2ccccc2Cl)c1C(=O)Nc1ncn[nH]1	-	-	-1.7	-	-	-	86	-	-	-	-	-	-
SMILES	RGS8-Gao reg	GSH fluor	RGS16-Gao HTS	RGS7-Gao reg	RGS4-Gao reg	Avidin bead fluor	RGS4-Gao HTS	Avidin counter	RGS8-Gao single	RGS7-Gao confirm	RGS16-Gao single	RGS4-Gao confirm	RGS19-Gao single
Cc1c(O)c(S(=O)c2ccccc2)c(=O)n(-c2ccccc2)c1-c1ccccc1 (stereo not drawn)	-	-	-	-	-	-	.	.	.	.	.	.	.
COc1ccc(NC(=O)NCCc2ccc(Cl)cc2)cc1OC	12	-	0.8	-3.3	7.0	-	.	-	-	-	-	-	-
O=C(CSc1nnc(SCc2ccccc2)s1)N/N=C/c1c(Cl)cccc1Cl	-	-	-	-	-	-	.	.	.	.	.	.	.
O=[N+]([O-])c1ccc2c(c1)N([O-])C1(CCCCC1)[N+]2=O	35.0	.	-	?	-	-	90.5	.	.	.	.	.	.
CC(=O)Oc1ccc(C2OC(=O)c3ccccc3N2C(C)=O)cc1 (stereo not drawn)	-	-	.	.	.	.	.	-	-	-	-	-	-
O=C(O)c1ccc(N2C(=O)C3C4c5ccccc5C(Br)(c5ccccc54)C3C2=O)cc1 (stereo not drawn)	-	-	-	-	-	-	.	.	.	.	.	.	.
CC(=O)c1ccc(NC(=O)C(C)N2CCN(C/C=C/c3ccccc3)CC2)cc1 (stereo not drawn)	-	246	-	150.8[activator]	161.7[activator]	-	.	-	-	-	-	-	-
S=C(Nc1ccc2nsnc2c1)N1CCCCC1	-	-	2.5	-	-	-	86	.	.	.	.	.	.
O=C1c2ccccc2C(=O)N1CCc1ccccn1	153[activator]	-	-	-	-	-	127	-	-	-	-	-	-
COCC1CCCCN1Cc1cn(-c2ccccc2)nc1-c1ccc2c(c1)OCO2 (stereo not drawn)	-	-	-	182[activator]	-	69	116	-	-	-	-	-	-
Cc1oc(-c2ccc(Cl)cc2)nc1CSCC(=O)NCCCN1CCOCC1	-	-	227.9[activator]	164.0[activator]	187.1[activator]	-	.	-	-	-	-	-	-
O=C(c1cccc(Cl)c1)N1CCCC(C(=O)N2CCCCCC2)C1 (stereo not drawn)	-	-	-	-	-	-	.	.	.	.	.	.	.
Nc1c(C(=O)CCC(=O)O)oc2ccc(Cl)cc12	-	-	-	-	-	-	.	.	.	.	.	.	.
